Compound activity from PubChem BioAssay.
An excerpt weighted towards active compounds, which were near 31% of everything screened.
CYP2C19 inhib – inhibitors of human CYP2C19. 96,000 tested, 21% active. P33261. CYP2C19 Supersomes, luciferin-H EGE luminescence, 30 min. inhibition, % at 5 µM;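 active means CYP2C19 inhibition above a set limit at 5 µM in the primary screen, cut at about 50% in these data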;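 further: plate controls were negative control wells for no effect and 2.5 mM tranylcypromine positive control for full effect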
CYP2C9 inh – human CYP2C9 inhibition. P11712. CYP2C9 Supersomes, luciferin-H conversion, luminescence. inhibition, % at 5 µM. 96,000 tested, 20% active. AID 777;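 active means blocking of liver enzyme CYP2C9 beyond about 50% at 5 µM, limit read from the data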
Target sequence (P11712 whole entry, looked up): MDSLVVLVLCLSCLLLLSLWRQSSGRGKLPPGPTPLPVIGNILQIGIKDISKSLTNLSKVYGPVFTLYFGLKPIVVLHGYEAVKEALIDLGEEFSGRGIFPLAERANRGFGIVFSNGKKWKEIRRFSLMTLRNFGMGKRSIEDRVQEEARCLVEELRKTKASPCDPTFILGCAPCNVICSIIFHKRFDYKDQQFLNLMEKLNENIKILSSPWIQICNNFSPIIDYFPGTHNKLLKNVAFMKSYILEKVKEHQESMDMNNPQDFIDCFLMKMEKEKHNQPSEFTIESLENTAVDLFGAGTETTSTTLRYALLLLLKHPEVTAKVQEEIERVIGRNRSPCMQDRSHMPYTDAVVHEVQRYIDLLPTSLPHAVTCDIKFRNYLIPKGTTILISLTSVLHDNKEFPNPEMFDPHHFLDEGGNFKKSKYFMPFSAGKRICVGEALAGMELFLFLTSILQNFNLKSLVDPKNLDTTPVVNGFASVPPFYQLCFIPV
CYP2C19 activ – cytochrome P450 2C19 (human) activation; P33261; recombinant CYP2C19, luciferin-H EGE luminescence; stronger effect = higher value; 0 = fully inhibited enzyme, 1 = untreated enzyme; activation factor at 5 µM; 96,000 tested, under 10 active; AID 1025;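 active means activation factor of at least 2 at 5 µM in the primary screen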;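 further: 0 = wells with 2.5 mM tranylcypromine and 1 = vehicle-only wells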
CYP2C9 act – activators of human CYP2C9; P11712; recombinant CYP2C9, luciferin-H conversion, luminescence; stronger effect = higher value; factor 1 = untreated enzyme, 0 = blocked; activation factor at 5 µM; 96,000 tested, 1.4% active;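 active means activation factor of 2 or more for CYP2C9 at a 5 µM dose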;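 further: 0 = sulfaphenazole-blocked wells and 1 = vehicle-only wells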
Active calls of the source: *.

SMILES	CYP2C19 inhib	CYP2C9 inh	CYP2C19 activ	CYP2C9 act
COc1ccc2c(CN(C)c3ccccc3)cc(=O)oc2c1	97*	36	0	0.6
O=C(Nc1ccc2nc(-c3ccco3)c(-c3ccco3)nc2c1)N1CCCCCC1	-2	5	1	1
C=CCn1c(Cc2cccs2)nnc1SCC(=O)c1ccc(F)cc1	93*	56*	0.1	0.4
CNc1ncc(C(=O)c2ccc(Cl)c(Cl)c2)s1	53*	48	0.5	0.5
Cc1ccc(-c2nn(CC(=O)Nc3cccnc3)c(=O)c3ccccc23)cc1	16	81*	0.8	0.2
CC(=O)N1CCN(c2ccc(NC(=O)COc3ccc(Cl)cc3Cl)cc2)CC1	17	18	0.8	0.8
CCCCn1c(CN(C)Cc2ccccc2)nc2c1c(=O)n(C)c(=O)n2C	55*	98*	0.4	0
CC(C)C(=O)Nc1cc(=O)[nH]c2ncnn12	-2	-4	1	1
COc1ccc(OC)c(C(c2nnnn2C2CCCC2)N2CCc3ccccc3C2)c1 (stereo unspecified)	80*	54*	0.2	0.5
CCOc1ccc(OCc2ccc(C(=O)O)o2)cc1	70*	30	0.3	0.7
CCOc1cc(C(=O)OCc2ccc(C(=O)OC)o2)cc(Br)c1OC	14	22	0.9	0.8
O=C(c1cnn2c(C(F)(F)F)cc(-c3ccco3)nc12)N1CCc2ccccc2C1	59*	76*	0.4	0.2
CCN(CC)C(=O)C1CCCN(C(=O)Nc2ccccc2)C1 (stereo unspecified)	45	21	0.6	0.8
Cc1nn(-c2ccccc2)c2sc(C(=O)OCC(=O)N3CCCCC3)cc12	-2	-5	1	1
CCOC(=O)Cc1csc(NS(=O)(=O)Cc2ccccc2)n1	1	77*	1	0.2
Cc1ccc(S(=O)(=O)NCCOc2nc(N(C)C)nc(N3CCOCC3)n2)cc1	14	40	0.9	0.6
O=C1CN(C(=O)COC(=O)C2CCN(S(=O)(=O)c3ccccc3C(F)(F)F)CC2)c2ccccc2N1	57*	-51	0.4	1.5
Cc1nn(C)cc1CNC(=O)c1cnn2c1NC(c1ccc(Br)cc1)CC2C(F)(F)F (stereo unspecified)	9	20	0.9	0.8
COc1ccc(S(=O)(=O)Nc2ccc(S(=O)(=O)Nc3nc(C)cc(C)n3)cc2)cc1OC	-2	23	1	0.8
CN(C)c1ccc(CNC(=O)CN(C)S(=O)(=O)c2cccc3cccnc23)cc1	70*	44	0.3	0.6
COc1ccccc1CCNC(=O)CSc1nc(-c2ccco2)cc(C(F)(F)F)n1	3	5	1	0.9
CCOC(=O)C(NC(=O)N1CCCCC1)(c1ccccc1)C(F)(F)F (stereo unspecified)	1	5	1	0.9
COc1ccc(C(=O)c2oc3ccccc3c2N)cc1	69*	28	0.3	0.7
N/C(=N\OC(=O)C1CCCCC1)c1ccccn1	18	20	0.8	0.8
CCOCC(=O)Nc1ccc(C)c(Cl)c1	23	10	0.8	0.9
SMILES	CYP2C19 inhib	CYP2C9 inh	CYP2C19 activ	CYP2C9 act
COc1ccc(NC(C)=O)cc1NC(=O)CSc1nnc(-c2cccnc2)n1C	4	-10	1	1.1
OC1(c2ccc3c(c2)OCO3)CCN(Cc2ccccn2)CC1	-9	-23	1.1	1.2
O=C(O)C1CCCCC1C(=O)NCCCCc1ccccc1 (stereo unspecified)	4	44	1	0.6
COCc1cc(C)nc(N2CCN(Cc3ccccc3)CC2)c1C#N	95*	14	0.1	0.9
c1ccc(Cc2nnc(N3CCOCC3)c3ccccc23)cc1	42	34	0.6	0.7
CC1(C)Cc2c(sc3ncn4nnnc4c23)CO1	7	16	0.9	0.8
COC(=O)c1ccc(=O)n(Cc2ccc3c(c2)OCO3)c1	98*	40	0	0.6
CCCC/S(CC1CC1(Cl)Cl)=N\S(=O)(=O)c1ccc(C)cc1 (stereo unspecified)	-2	6	1	0.9
CCCn1c(=O)c(C(=O)Nc2nnc(CC)s2)c(O)c2ccccc21	-12	17	1.1	0.8
Cc1cc(C(=O)CSc2n[nH]c(N)n2)c(C)n1-c1ccccc1	87*	58*	0.1	0.4
NS(=O)(=O)c1ccc(Nc2nc(-c3ccc(O)cc3)cs2)cc1	36	86*	0.6	0.1
Cc1cc(NC(=O)C2CC(=O)OC2c2ccccc2)no1 (stereo unspecified)	52*	12	0.5	0.9
COc1ccc(C2C3=C(CC(C)(C)CC3=O)Nc3c2c(=O)[nH]c(=O)n3Cc2ccccc2)cc1OC (stereo unspecified)	16	0	0.8	1
CCOc1ccc(N2CC(C(=O)Nc3ccccc3F)CC2=O)cc1 (stereo unspecified)	16	68*	0.8	0.3
COc1ccccc1OCC(=O)Nc1ccc(S(=O)(=O)Nc2cc(C)nc(C)n2)cc1	-16	-12	1.2	1.1
Cc1cc(C)c(-c2cc(NC(=O)CSc3n[nH]c(N)n3)n(-c3ccccc3)n2)cc1C	94*	90*	0.1	0.1
Cc1cc(N2CCOCC2)nc(-c2ccc([N+](=O)[O-])cc2)n1	22	12	0.8	0.9
CC(=O)/C=C(\C)Nc1ccc(-c2cnc(-c3ccccc3)o2)cc1	9	26	0.9	0.7
CC(C)N1C2OC(C3OC4C(O3)N(C(C)C)S(=O)(=O)N4C(C)C)OC2N(C(C)C)S1(=O)=O (stereo unspecified)	9	5	0.9	0.9
CCOC(=O)N1CCN(S(=O)(=O)c2ccc(C)cc2)C1c1ccccc1 (stereo unspecified)	91*	70*	0.1	0.3
CCNC(=O)OCC(CC)NC(=O)OCC(C)C (stereo unspecified)	4	-39	1	1.4
COc1ccc(-n2ccnc2SCC(=O)Nc2ccc(OC)cc2OC)cc1	92*	27	0.1	0.7
CCCCCc1nnc(NC(=O)Cc2cccs2)s1	32	49	0.7	0.5
CC(NCc1ccco1)C(=O)N1CCc2ccccc2C1 (stereo unspecified)	50	10	0.5	0.9
Cc1c(NC(=O)CC(=O)Nc2c(C)n(C)n(-c3ccccc3)c2=O)c(=O)n(-c2ccccc2)n1C	28	5	0.7	1
SMILES	CYP2C19 inhib	CYP2C9 inh	CYP2C19 activ	CYP2C9 act
CCC(=O)N1CCN(c2ccccc2NC(=O)c2ccc(OC)c(Cl)c2)CC1	74*	82*	0.3	0.2
[O-][n+]1onc2c3cc(-c4ccccc4)nnc3ccc21	11	19	0.9	0.8
CC(=O)Nc1c(C(=O)NCc2ccccc2)nnn1Cc1ccccc1	38	3	0.6	1
Cc1cc(NCCCn2ccnc2)n2nc(C)c(-c3ccc(Cl)cc3)c2n1	90*	89*	0.1	0.1
O=C(NC1CCCC1)C1CCN(S(=O)(=O)c2cccc3cccnc23)CC1	22	-213	0.8	3.1*
Cc1cc(C)c(C#N)c(SCc2ccc(C#N)cc2)n1	16	-7	0.8	1.1
CCOc1ccc2cc(S(=O)(=O)n3ccnc3C)ccc2c1	31	48	0.7	0.5
